Experimental data reported in PubChem BioAssay AID1159580 (chemical genetic matrix, 2015).
Values joined by “and” are separate entries in the source; they are usually repeats but may differ in a detail not shown here. Equal entries are not always repeated. About 2,000 (36%) of roughly 5,500 compounds were called active. Roughly 18% stayed inconclusive and do not appear here. Cut-off read from the data, not from the text of the source: active = normalized growth mostly below about 0.91 (no sharp cut-off); inconclusive = no clear call, values can overlap the other calls; inactive = mostly above about 0.92. Some of the results follow.

Experiment: chemical genetic growth profiling, strain panel (AID 1159580);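 note: tested at 20 µM; growth read once vehicle control cultures reached saturation at 30 °C; 1 = growth at the plate median or of vehicle wells; lower values mean less growth of the strain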
Details: S. cerevisiae deletion strains, growth OD

Measured: normalized growth

Cc1ccccc1N1C(=O)c2cc(S(N)(=O)=O)c(Cl)cc2NC1C (stereo not drawn)
inactive: locus YAL013W, strain DEP1, stronger effect = lower value 0.989 | locus YAL021C, strain ccr4, stronger effect = lower value 1 | locus YAL026C, strain drs2, stronger effect = lower value 0.983 | locus YAL030W, strain snc1, stronger effect = lower value 0.991 | locus YBL061C, strain skt5, stronger effect = lower value 0.987 | locus YBR009C, strain hhf1, stronger effect = lower value 1 | locus YBR021W, strain FUR4, stronger effect = lower value 0.968 | locus YBR023C, strain chs3, stronger effect = lower value 0.989 | locus YBR171W, strain sec66, stronger effect = lower value 0.963 | locus YBR229C, strain ROT2, stronger effect = lower value 0.982 | locus YBR231C, strain swc5, stronger effect = lower value 0.987 | locus YBR279W, strain paf1, stronger effect = lower value 0.996 | locus YCL011C, strain gbp2, stronger effect = lower value 0.997 | locus YCL016C, strain dcc1, stronger effect = lower value 1.03 | locus YCL029C, strain bik1, stronger effect = lower value 0.979 | locus YCL069W, strain vba3, stronger effect = lower value 0.996 | locus YCR088W, strain abp1, stronger effect = lower value 0.978 | locus YDL005C, strain med2, stronger effect = lower value 0.96 | locus YDL035C, strain GPR1, stronger effect = lower value 1.01 | locus YDL040C, strain nat1, stronger effect = lower value 0.986 | locus YDL074C, strain BRE1, stronger effect = lower value 1.02 | locus YDL101C, strain DUN1, stronger effect = lower value 0.985 | locus YDL134C, strain PPH21, stronger effect = lower value 0.983 | locus YDL185W, strain tfp1, stronger effect = lower value 0.984 | locus YDL192W, strain arf1, stronger effect = lower value 0.98 | locus YDR001C, strain nth1, stronger effect = lower value 0.957 | locus YDR069C, strain doa4, stronger effect = lower value 0.96 | locus YDR101C, strain arx1, stronger effect = lower value 0.994 | locus YDR137W, strain rgp1, stronger effect = lower value 1 | locus YDR159W, strain sac3, stronger effect = lower value 0.973 | locus YDR162C, strain NBP2, stronger effect = lower value 0.994 | locus YDR195W, strain ref2 0.944 | locus YDR297W, strain sur2, stronger effect = lower value 1 | locus YDR318W, strain mcm21, stronger effect = lower value 0.99 | locus YDR334W, strain swr1, stronger effect = lower value 0.918 | locus YDR335W, strain msn5, stronger effect = lower value 0.973 | locus YDR388W, stronger effect = lower value 0.994 | locus YDR392W, strain spt3, stronger effect = lower value 1.01 | locus YDR502C, strain sam2, stronger effect = lower value 0.983 | locus YEL003W, strain gim4, stronger effect = lower value 0.978 | locus YEL037C, strain rad23, stronger effect = lower value 0.978 | locus YEL061C, strain CIN8 (second series), stronger effect = lower value 0.985 | locus YEL061C, strain CIN8, stronger effect = lower value 0.993 | locus YER015W, strain faa2, stronger effect = lower value 0.986 | locus YER016W, strain bim1, stronger effect = lower value 0.998 | locus YER110C, stronger effect = lower value 0.976 | locus YER111C, strain swi4, stronger effect = lower value 0.987 | locus YER155C, strain BEM2 (second series), stronger effect = lower value 0.99 | locus YER155C, strain BEM2, stronger effect = lower value 0.981 | locus YER167W, strain BCK2, stronger effect = lower value 0.981 | locus YFR010W, strain ubp6, stronger effect = lower value 0.968 | locus YGL078C, strain dbp3, stronger effect = lower value 0.981 | locus YGL086W, strain mad1, stronger effect = lower value 1.01 | locus YGL167C, strain pmr1, stronger effect = lower value 0.996 | locus YGL173C, strain kem1, stronger effect = lower value 1.01 | locus YGL227W, strain vid30, stronger effect = lower value 0.972 | locus YGL240W, strain doc1, stronger effect = lower value 0.995 | locus YGL248W, strain PDE1, stronger effect = lower value 1 | locus YGL253W, strain hxk2, stronger effect = lower value 0.972 | locus YGR135W, strain pre9, stronger effect = lower value 0.986 | locus YGR229C, strain SMI1, stronger effect = lower value 0.982 | locus YGR252W, strain gcn5, stronger effect = lower value 0.991 | locus YHR013C, strain ard1, stronger effect = lower value 1.02 | locus YHR027C, strain rpn1, stronger effect = lower value 0.991 | locus YHR030C, strain SLT2, stronger effect = lower value 0.987 and 0.961 | locus YHR079C, strain IRE1 (second series), stronger effect = lower value 0.997 | locus YHR079C, strain IRE1, stronger effect = lower value 0.966 | locus YHR094C, strain hxt1, stronger effect = lower value 0.99 | locus YHR129C, strain ARP1, stronger effect = lower value 0.988 | locus YHR142W, strain chs7, stronger effect = lower value 0.969 | locus YHR200W, strain rpn10, stronger effect = lower value 0.982 | locus YIL066C, strain RNR3, stronger effect = lower value 1.01 | locus YIL073C, strain SPO22, stronger effect = lower value 1.03 | locus YIL125W, strain kgd1, stronger effect = lower value 0.991 | locus YIR030C, strain dcg1, stronger effect = lower value 0.987 | locus YJL092W, strain hpr5, stronger effect = lower value 0.992 | locus YJL095W, strain BCK1 (second series), stronger effect = lower value 0.956 | locus YJL095W, strain BCK1, stronger effect = lower value 1.03 and 0.975 | locus YJL115W, strain asf1, stronger effect = lower value 0.965 | locus YJL129C, strain trk1, stronger effect = lower value 0.941 | locus YJL134W, strain LCB3, stronger effect = lower value 0.986 | locus YJL154C, strain vps35, stronger effect = lower value 0.961 | locus YJL164C, strain tpk1, stronger effect = lower value 1.03 | locus YJL166W, strain qcr8, stronger effect = lower value 0.978 | locus YJL168C, strain set2, stronger effect = lower value 0.992 | locus YJL187C, strain SWE1 (second series), stronger effect = lower value 1 | locus YJR043C, strain POL32, stronger effect = lower value 0.994 | locus YJR066W, strain TOR1, stronger effect = lower value 0.923
